# From the supplement of paper PMC10849652
# The full data set covers some 7,900 targets. This sample favours those with a hit. About 0.6% of all pairs of compound and target were hits. A number with no mark means an inactive call.
# Legend:
# Experiment in all cases: log2 fold change, soluble protein after heating vs DMSO (PISA); higher = thermal stabilisation; K562 cells, 10 uM, 30 min; active = over 0.2 and 3.5 SD of the protein, either way, in both replicates (recomputed)
# [1] = compound: CS(=O)(=O)c1ccc(-c2cnc(N)c(C(=O)Nc3ccccc3)n2)cc1
# In short: (§1)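 For each measurement, 10 μM compound was applied for 30 min to K562 cells at 2×10^6 cells/mL. Aliquots were heated for 3 min across 48°C-58°C, pooled, and extracted in PBS with 0.5% NP-40 at 4°C; the supernatant after 21,000xg for 90 min was soluble protein. This was quantified by TMTpro 16plex LC-MS/MS with channel sums equalised, and thermal stability was reported relative to control samples from duplicates, on a log2 fold-change scale.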
# crizotinib = compound: C[C@@H](Oc1cc(-c2cnn(C3CCNCC3)c2)cnc1N)c1c(Cl)ccc(F)c1Cl [crizotinib]
# In short: as §1
# [2] = compound: C[C@@H]1COCCN1C2=NC(=NC(=C2)C3(CC3)S(=O)(=O)C)C4=C5C=CNC5=CC=C4
# In short: as §1
# [3] = compound: C[C@H](C1=CC=C(C=C1)C(=O)NC2=C3C=CNC3=NC=C2)N
# In short: as §1
# duvelisib = compound: C[C@H](Nc1ncnc2nc[nH]c12)c1cc2cccc(Cl)c2c(=O)n1-c1ccccc1 [duvelisib]
# In short: as §1
# gandotinib = compound: Cc1cc(Nc2cc(CN3CCOCC3)c3nc(C)c(Cc4ccc(Cl)cc4F)n3n2)n[nH]1 [gandotinib]
# In short: as §1
# tozasertib = compound: Cc1cc(Nc2cc(N3CCN(C)CC3)nc(Sc3ccc(NC(=O)C4CC4)cc3)n2)n[nH]1 [tozasertib]
# In short: as §1
# [4] = compound: Cc1cc(SCc2sc(-c3ccc(C(F)(F)F)cc3)nc2C)ccc1OCC(=O)O
# In short: as §1
# doramapimod = compound: Cc1ccc(-n2nc(C(C)(C)C)cc2NC(=O)Nc2ccc(OCCN3CCOCC3)c3ccccc23)cc1 [doramapimod]
# In short: as §1
# ispinesib = compound: Cc1ccc(C(=O)N(CCCN)[C@@H](c2nc3cc(Cl)ccc3c(=O)n2Cc2ccccc2)C(C)C)cc1 [ispinesib]
# In short: as §1
# bafetinib = compound: Cc1ccc(NC(=O)c2ccc(CN3CC[C@H](N(C)C)C3)c(C(F)(F)F)c2)cc1Nc1nccc(-c2cncnc2)n1 [bafetinib]
# In short: as §1
# [5] = compound: Cc1cccc(CC(=O)N2CCc3c2ccc(-c2cn(C)c4ncnc(N)c24)c3F)n1
# In short: as §1
# nilotinib = compound: Cc1cn(-c2cc(NC(=O)c3ccc(C)c(Nc4nccc(-c5cccnc5)n4)c3)cc(C(F)(F)F)c2)cn1 [nilotinib]
# In short: as §1
# [6] = compound: Cc1nc(Nc2n[nH]c3c2CN(C(=O)N[C@H](CN(C)C)c2ccccc2)C3(C)C)c2sccc2n1
# In short: as §1
# dasatinib = compound: Cc1nc(Nc2ncc(C(=O)Nc3c(C)cccc3Cl)s2)cc(N2CCN(CCO)CC2)n1 [dasatinib]
# In short: as §1
# [7] = compound: Cc1ncc(-c2ccnc(Nc3ccc(S(C)(=O)=O)cc3)n2)n1C(C)C
# In short: as §1
# [8] = compound: Cn1cc(-c2ccc3c(c2)CCN3C(=O)Cc2cccc(C(F)(F)F)c2)c2c(N)ncnc21
# In short: as §1
# [9] = compound: Cn1cc(-c2ccc3nnc(C(F)(F)c4ccc5ncccc5c4)n3n2)cn1
# In short: as §1
# tipifarnib = compound: Cn1cncc1[C@@](N)(c1ccc(Cl)cc1)c1ccc2c(c1)c(-c1cccc(Cl)c1)cc(=O)n2C [tipifarnib]
# In short: as §1
# mubritinib = compound: FC(F)(F)c1ccc(/C=C/c2nc(COc3ccc(CCCCn4ccnn4)cc3)co2)cc1 [mubritinib]
# In short: as §1
# UniProt Q9NW64, sequence (Q9NW64 whole entry, looked up): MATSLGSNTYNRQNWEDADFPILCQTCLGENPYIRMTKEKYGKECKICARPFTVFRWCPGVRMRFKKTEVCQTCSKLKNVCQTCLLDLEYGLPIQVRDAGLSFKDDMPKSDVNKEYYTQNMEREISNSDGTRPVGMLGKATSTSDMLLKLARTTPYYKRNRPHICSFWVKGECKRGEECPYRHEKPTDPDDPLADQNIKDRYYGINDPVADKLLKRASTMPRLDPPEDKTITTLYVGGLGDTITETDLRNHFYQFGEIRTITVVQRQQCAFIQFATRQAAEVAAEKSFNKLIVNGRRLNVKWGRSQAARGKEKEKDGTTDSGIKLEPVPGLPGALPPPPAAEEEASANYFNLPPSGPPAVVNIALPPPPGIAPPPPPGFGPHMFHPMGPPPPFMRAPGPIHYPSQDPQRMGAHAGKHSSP
# UniProt Q7L4I2, sequence (Q7L4I2 whole entry, looked up): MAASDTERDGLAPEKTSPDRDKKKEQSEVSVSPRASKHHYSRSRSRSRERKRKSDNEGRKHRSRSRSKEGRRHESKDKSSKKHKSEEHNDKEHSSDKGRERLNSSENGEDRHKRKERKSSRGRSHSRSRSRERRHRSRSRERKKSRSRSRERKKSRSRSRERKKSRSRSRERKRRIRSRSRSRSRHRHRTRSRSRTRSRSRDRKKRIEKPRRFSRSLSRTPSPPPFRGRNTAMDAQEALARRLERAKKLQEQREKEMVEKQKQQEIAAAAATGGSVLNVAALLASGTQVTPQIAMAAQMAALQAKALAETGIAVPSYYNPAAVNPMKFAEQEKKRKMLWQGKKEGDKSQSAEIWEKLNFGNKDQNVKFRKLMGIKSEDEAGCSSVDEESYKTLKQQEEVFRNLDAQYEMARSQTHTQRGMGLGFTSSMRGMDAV
# UniProt Q5VUM1, sequence (Q5VUM1 whole entry, looked up): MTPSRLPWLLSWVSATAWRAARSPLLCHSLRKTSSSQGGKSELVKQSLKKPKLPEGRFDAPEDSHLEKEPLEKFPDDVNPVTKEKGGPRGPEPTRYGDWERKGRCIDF
# UniProt P27694, sequence (P27694 whole entry, looked up): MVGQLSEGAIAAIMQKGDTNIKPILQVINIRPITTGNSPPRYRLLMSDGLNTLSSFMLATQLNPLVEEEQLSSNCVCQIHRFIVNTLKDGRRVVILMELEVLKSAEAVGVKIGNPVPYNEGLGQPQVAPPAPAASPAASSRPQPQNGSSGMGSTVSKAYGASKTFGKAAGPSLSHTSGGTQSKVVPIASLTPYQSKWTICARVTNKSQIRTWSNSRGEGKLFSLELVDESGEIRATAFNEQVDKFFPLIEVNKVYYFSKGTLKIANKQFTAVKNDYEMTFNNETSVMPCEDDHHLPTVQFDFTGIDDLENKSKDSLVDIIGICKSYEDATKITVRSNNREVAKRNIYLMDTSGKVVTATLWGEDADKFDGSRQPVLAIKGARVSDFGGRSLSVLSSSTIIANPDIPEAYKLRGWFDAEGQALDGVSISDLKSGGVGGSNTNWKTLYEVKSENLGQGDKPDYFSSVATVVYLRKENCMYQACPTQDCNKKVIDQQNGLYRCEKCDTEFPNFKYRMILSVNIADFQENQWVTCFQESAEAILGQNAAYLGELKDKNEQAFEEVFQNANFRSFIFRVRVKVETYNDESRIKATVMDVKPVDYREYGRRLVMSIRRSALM
# UniProt Q9BUV8, sequence (Q9BUV8 whole entry, looked up): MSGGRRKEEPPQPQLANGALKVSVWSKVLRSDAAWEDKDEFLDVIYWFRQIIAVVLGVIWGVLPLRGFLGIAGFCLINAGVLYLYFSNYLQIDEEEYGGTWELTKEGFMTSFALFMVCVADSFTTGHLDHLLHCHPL
# UniProt O75446, sequence (O75446 whole entry, looked up): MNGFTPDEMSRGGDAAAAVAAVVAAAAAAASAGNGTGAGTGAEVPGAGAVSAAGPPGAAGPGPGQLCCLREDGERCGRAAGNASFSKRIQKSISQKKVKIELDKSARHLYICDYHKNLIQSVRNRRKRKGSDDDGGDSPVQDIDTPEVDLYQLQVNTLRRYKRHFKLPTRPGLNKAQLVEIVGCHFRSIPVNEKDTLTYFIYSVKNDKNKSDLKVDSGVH
# UniProt Q92878, sequence (Q92878 whole entry, looked up): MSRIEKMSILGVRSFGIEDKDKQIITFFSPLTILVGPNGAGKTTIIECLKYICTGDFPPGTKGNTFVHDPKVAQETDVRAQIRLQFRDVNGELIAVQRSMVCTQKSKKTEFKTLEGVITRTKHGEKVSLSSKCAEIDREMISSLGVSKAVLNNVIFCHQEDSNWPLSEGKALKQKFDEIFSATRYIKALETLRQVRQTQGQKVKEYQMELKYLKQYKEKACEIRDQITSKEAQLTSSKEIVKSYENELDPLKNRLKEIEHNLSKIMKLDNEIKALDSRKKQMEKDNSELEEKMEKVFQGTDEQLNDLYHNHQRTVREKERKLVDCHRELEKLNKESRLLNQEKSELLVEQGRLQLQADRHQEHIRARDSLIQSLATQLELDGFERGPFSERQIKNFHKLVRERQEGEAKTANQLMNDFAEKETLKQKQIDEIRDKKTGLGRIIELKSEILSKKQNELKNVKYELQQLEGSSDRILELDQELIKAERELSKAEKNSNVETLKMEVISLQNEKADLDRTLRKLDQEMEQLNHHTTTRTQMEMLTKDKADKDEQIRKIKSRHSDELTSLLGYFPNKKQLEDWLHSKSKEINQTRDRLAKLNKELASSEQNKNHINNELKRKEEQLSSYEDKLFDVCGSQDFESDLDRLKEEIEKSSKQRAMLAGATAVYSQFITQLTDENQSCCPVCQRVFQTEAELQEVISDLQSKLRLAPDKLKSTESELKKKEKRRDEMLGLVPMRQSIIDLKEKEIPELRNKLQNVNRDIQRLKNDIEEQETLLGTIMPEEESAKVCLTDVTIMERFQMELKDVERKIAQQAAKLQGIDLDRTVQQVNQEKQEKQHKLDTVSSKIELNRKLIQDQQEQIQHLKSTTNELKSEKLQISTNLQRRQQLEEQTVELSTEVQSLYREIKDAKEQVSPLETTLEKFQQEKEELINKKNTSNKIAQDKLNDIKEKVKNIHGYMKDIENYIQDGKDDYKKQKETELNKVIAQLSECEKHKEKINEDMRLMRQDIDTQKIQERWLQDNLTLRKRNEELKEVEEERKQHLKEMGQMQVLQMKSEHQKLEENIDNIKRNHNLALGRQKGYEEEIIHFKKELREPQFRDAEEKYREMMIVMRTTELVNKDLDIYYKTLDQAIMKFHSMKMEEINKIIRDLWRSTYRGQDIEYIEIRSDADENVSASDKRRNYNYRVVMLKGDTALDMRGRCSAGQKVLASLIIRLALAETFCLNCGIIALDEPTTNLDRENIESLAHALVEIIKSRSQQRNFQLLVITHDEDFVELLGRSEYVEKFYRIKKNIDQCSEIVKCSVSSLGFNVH
# UniProt Q5T160, sequence (Q5T160 whole entry, looked up): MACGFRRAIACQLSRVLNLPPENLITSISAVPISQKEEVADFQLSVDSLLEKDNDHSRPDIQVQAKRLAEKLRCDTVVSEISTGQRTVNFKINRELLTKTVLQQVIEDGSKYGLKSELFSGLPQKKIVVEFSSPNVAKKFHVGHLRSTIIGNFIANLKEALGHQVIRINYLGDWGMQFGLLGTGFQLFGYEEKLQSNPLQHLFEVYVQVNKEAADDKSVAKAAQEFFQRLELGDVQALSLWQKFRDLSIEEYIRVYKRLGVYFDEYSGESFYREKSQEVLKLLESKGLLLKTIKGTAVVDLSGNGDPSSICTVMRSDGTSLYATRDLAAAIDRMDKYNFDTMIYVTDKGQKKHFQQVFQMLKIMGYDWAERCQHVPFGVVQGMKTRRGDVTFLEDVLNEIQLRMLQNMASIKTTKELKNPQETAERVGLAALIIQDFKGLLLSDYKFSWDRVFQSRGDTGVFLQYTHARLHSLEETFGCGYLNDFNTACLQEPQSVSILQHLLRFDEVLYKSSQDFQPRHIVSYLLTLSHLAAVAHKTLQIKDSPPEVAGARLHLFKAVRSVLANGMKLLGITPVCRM
# UniProt P46063, sequence (P46063 whole entry, looked up): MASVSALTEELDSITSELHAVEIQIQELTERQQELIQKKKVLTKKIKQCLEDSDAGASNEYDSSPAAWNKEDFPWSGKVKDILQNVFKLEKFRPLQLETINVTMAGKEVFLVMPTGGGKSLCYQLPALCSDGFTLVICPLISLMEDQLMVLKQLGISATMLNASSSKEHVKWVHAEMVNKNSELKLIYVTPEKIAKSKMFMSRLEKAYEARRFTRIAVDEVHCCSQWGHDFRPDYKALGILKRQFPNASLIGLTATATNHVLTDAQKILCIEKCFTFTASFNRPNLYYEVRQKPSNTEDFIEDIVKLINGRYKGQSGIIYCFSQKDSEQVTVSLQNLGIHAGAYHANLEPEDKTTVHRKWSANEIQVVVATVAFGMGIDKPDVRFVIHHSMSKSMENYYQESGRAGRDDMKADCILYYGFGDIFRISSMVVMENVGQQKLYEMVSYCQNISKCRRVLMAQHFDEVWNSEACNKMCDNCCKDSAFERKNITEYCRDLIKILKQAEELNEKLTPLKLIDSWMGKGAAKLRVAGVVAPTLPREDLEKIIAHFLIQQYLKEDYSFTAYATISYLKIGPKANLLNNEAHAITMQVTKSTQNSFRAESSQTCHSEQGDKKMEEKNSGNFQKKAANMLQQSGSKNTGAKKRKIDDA
# UniProt Q8TBN0, sequence (Q8TBN0 whole entry, looked up): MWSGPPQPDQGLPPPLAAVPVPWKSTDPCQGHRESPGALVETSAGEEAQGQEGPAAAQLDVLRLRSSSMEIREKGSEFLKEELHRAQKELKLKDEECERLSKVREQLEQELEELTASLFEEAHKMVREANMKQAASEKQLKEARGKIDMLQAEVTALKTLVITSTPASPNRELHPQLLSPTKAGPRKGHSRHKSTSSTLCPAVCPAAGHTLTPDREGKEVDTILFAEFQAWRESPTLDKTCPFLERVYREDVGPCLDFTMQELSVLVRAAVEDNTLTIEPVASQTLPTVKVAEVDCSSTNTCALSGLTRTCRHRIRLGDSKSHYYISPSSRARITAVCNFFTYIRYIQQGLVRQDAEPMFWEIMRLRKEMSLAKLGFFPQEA
Target,log2 fold change [1],log2 fold change (crizotinib),log2 fold change [2],log2 fold change [3],log2 fold change (duvelisib),log2 fold change (gandotinib),log2 fold change (tozasertib),log2 fold change [4],log2 fold change (doramapimod),log2 fold change (ispinesib),log2 fold change (bafetinib),log2 fold change [5],log2 fold change (nilotinib),log2 fold change [6],log2 fold change (dasatinib),log2 fold change [7],log2 fold change [8],log2 fold change [9],log2 fold change (tipifarnib),log2 fold change (mubritinib)
SENP6 (UniProt Q9GZR1),-0.016,-0.015,-0.134,-0.002,0.024,-0.056,0.02,-0.046,0.006,-0.046,0.015,-0.015,0.007,-0.038,-0.028,0.063,0.046,-0.013,0.025,0.053
SCAF8 isoform 2 (UniProt Q9UPN6),0.085,-0.011,0.1,-0.018,0.053,-0.098,-0.039,0.065,0.003,-0.181,-0.024,0.019,-0.032,-0.208,-0.212,0.069,0.064,0.008,-0.027,0.023
SH3GL1 (UniProt Q99961),0.067,-0.144,0.024,0.062,0.019,-0.031,0.045,0.103,0.007,-0.156,-0.018,0.069,-0.084,-0.18,-0.262,-0.014,0.055,0.02,-0.114,0.122
RSRC2 (UniProt Q7L4I2),0.02,0.022,-0.018,-0.095,0.002,0.052,-0.058,-0.039,-0.022,0.087,-0.091,-0.091,0,-2.11 (active),0.002,-0.028,-0.007,-0.056,0.012,0.02
"SART3, A0A499FI31",-0.011,0.097,0.049,-0.124,0.012,-0.056,0.078,0.051,-0.03,0.038,-0.057,0.039,-0.02,-0.189,-0.128,-0.261 (active),0.029,-0.001,0.008,0.024
RAB3IL1 (UniProt Q8TBN0),0.009,0.086,0.071,0.031,0.026,0.012,0,-0.009,-0.021,0.04,-0.025,0.034,-0.016,0.012,-0.054,-0.015,-0.007,0.002,-0.051,0.017
RARS2 (UniProt Q5T160),-0.026,-0.016,0.091,-0.021,0.018,-0.075,0.01,0.019,-0.017,-0.033,-0.148,0.104,-0.039,0.019,-0.023,-0.006,0.061,0.012,-0.008,0.075
RAB5IF isoform 5 (UniProt Q9BUV8),-0.036,-0.094,0.076,-0.007,0.078,0.04,-0.156,-0.002,0.025,0.157,0.034,-0.01,-0.042,-0.011,0.062,-0.051,-0.054,0,-0.013,0.079
RPA1 (UniProt P27694),-0.028,-0.019,-0.199,0.036,-0.035,-0.103,0.015,0.022,-0.05,0.004,0.029,0.019,-0.051,-0.1,0.077,0.016,-0.004,0.015,-0.074,0.026
SEPTIN5 (UniProt Q99719),0.004,0.017,0.036,-0.036,0.002,-0.023,-0.008,-0.017,-0.017,0.027,-0.017,0.021,-0.011,0.002,-0.048,-0.006,0.051,0.025,-0.024,0.007
RAD50 isoform 2 (UniProt Q92878),0.031,0.064,0.044,-0.039,0.02,-0.017,0.029,0.021,-0.023,0.033,-0.015,0.009,-0.039,-0.112,-0.089,-0.016,0.023,0.042,-0.017,0.063
RECQL (UniProt P46063),0.031,0.033,0.112,-0.082,0.051,-0.057,0.001,0.003,-0.011,0.056,0.005,-0.019,0.025,0.006,-0.043,-0.033,0.055,-0.006,-0.034,0.017
RBM22 (UniProt Q9NW64),-0.045,0.061,-0.053,0.121,-0.052,-0.04,-0.052,0,-0.025,-0.053,-0.085,0,-0.019,-0.051,-0.07,0.024,-0.133,-0.071,0.008,-0.048
SEC16A isoform 5 (UniProt O15027),-0.032,-0.231,-0.113,0.143,0.004,0.087,-0.014,0.118,0.023,-0.119,0.023,0.096,0.017,-0.048,-0.169,0.021,-0.006,-0.051,0.012,-0.081
SAP30 (UniProt O75446),-0.087,0.012,-0.047,0.098,-0.09,0.162,,0.124,-0.088,,,0.076,0.083,0.01,-0.008,0.006,-0.073,,0.068,-0.118
SDHAF4 (UniProt Q5VUM1),0.033,-0.047,0.153,0.181,0.003,,0,-0.038,0.091,,-0.078,,-0.043,-0.003,0.034,0.056,0.077,,-0.041,0.03
